Bioassay records: PubChem BioAssay, National Center for Advancing Translational Sciences (NCATS)
An excerpt weighted towards active compounds, which were near 9.9% of everything screened.
HPGD block: HPGD (human) dehydrogenase inhibition | P15428 | purified HPGD, NADH fluorescence kinetic, PGE2 substrate | Potency, µM, actives largely listed as inhibitors | actives 4.3% (n = 150,000) | AID 894
Target sequence (P15428 whole entry, looked up): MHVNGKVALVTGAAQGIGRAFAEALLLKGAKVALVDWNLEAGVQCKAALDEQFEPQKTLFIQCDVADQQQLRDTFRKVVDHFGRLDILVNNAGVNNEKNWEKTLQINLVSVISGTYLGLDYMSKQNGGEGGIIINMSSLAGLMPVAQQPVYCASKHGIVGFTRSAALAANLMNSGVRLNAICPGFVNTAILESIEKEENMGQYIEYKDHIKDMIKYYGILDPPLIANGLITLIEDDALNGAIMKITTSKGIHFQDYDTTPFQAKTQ
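NADH formation kinetics: reaction with 30 uM PGE2 and 1 mM NAD+ (final), 20 nM enzyme, Tris-HCl pH 8 with Tween 20, after 15 min compound preincubation at room temperature. Fluorescence change, last versus first of five reads.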
Tau FP inhib: inhibitors of human tau fibril formation; P10636; K18 P301L tau heparin fibrillization, Alexa594 FP, 6 h; Potency, µM (titrated, usually from 57.7 µM), hits mostly inhibitors; actives 0.39% (n = 280,000); AID 1468; active = well fitted curve in the direction sought with a large enough effect; inconclusive = small, poorly fitted or top-dose-only effect, or another doubt; inactive = no such curve, though single readings can be large; an effect the other way counts as inactive or inconclusive; note: nearly all actives have a fitted effect of over 55% in size
Target sequence (P10636 561-689 P618L limits assumed): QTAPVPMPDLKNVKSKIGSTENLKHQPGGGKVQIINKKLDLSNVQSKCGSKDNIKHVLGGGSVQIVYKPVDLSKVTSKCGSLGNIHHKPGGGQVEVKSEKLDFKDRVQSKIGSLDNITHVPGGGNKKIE
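Steps: dispense K18 P301L tau (15 uM plus 0.24 uM Alexa 594 tracer, final) in pH 7 sodium acetate; add compound; add heparin (20 uM final); incubate 6 hr, 37 C; add ThT (30 uM final); after 1 hr ambient, read FP.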
Tau fluor cs: counter-screen for tau fibril formation inhibitors. tau K18 P301L Alexa594 fluorescence, heparin fibrillization. Potency, µM (titrated, usually from 57.7 µM). actives 0.93% (n = 280,000). AID 1463; active = well fitted curve in the direction sought with a large enough effect; inconclusive = small, poorly fitted or top-dose-only effect, or another doubt; inactive = no such curve, though single readings can be large; an effect the other way counts as inactive or inconclusive; note: nearly all actives have a fitted effect of over 55% in size
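Human K18 P301L tau (15 uM unlabeled plus 0.24 uM Alexa 594-labeled, final) in 100 mM sodium acetate pH 7 was mixed with compound and 20 uM heparin and incubated 6 hr at 37 C.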
Tau ThT inhib: inhibitors of human tau fibril formation, thioflavin T binding; P10636; actives 2.1% (n = 270,000); Potency, µM (series often up to 57.4 µM), usual class: inhibitors; AID 1460; recombinant tau K18 P301L (four-repeat tau fragment), heparin-induced fibrillization, ThT fluorescence; active = well fitted curve in the direction sought with a large enough effect; inconclusive = small, poorly fitted or top-dose-only effect, or another doubt; inactive = no such curve, though single readings can be large; an effect the other way counts as inactive or inconclusive; note: nearly all actives have a fitted effect of over 55% in size
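In this qHTS, human K18 P301L tau is incubated with compound and heparin for 6 hr at 37 C, and Thioflavin T fluorescence then reports fibril load.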
KDM4E inh: JMJD2E (human) inhibition; B2RXH2; JMJD2E catalytic domain, FDH-coupled NADH fluorescence (FDH is formaldehyde dehydrogenase); Potency, µM (titrated, usually from 57.1 µM), usual class: inhibitors; actives 1.6% (n = 230,000); note: nearly all actives have a fitted effect of over 50% in size
Target sequence (B2RXH2 1-337 limits assumed): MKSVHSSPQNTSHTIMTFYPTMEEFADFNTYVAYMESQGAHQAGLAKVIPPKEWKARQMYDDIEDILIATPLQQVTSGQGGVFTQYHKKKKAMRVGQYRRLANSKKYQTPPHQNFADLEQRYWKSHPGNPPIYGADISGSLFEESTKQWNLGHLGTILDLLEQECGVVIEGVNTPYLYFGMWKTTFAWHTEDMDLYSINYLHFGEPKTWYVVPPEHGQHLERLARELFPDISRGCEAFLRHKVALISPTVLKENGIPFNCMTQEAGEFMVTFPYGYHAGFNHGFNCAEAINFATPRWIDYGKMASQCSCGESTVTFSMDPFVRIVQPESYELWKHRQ
ALDH1A1 inh: inhibitors of human aldehyde dehydrogenase 1A1; Potency, µM (titrated, usually from 75.3 µM), hits mostly inhibitors; Purified ALDH1A1, NADH fluorescence, propionaldehyde substrate; actives 7.3% (n = 220,000); P00352; AID 1030
Large screens that a line does not name were inactive; [ ] = another dose, or the depositor's remark. Unless noted, calls come from the whole dose curve; as a rule, active = well fitted inhibition curve with a large enough effect (not every such curve was filed as active); inconclusive = small, poorly fitted or top-dose-only effect, or another doubt; inactive = no such curve, though single readings can be large or run the other way.

COc1ccc(-n2c(/C=C/c3cc(OC)c(OC)cc3OC)nc3cc4ccccc4cc3c2=O)cc1Cl	Tau FP inhib inconclusive (no result: HPGD block, KDM4E inh, ALDH1A1 inh)
O=C(c1nnsc1S(=O)(=O)c1ccc(Cl)cc1)N1CCOCC1	Tau ThT inhib inconclusive, ALDH1A1 inh 2.82µM (no result: HPGD block)
S=c1[nH]nc(-c2cc(-c3ccccc3)n[nH]2)n1/N=C/C(Br)=C/c1ccccc1	Tau FP inhib inconclusive, Tau fluor cs inconclusive, Tau ThT inhib 18µM (no result: HPGD block)
CC1=NN(c2ccc(C(=O)O)cc2)C(=O)/C1=C\c1ccc(OC(=O)c2cccs2)cc1	Tau FP inhib inconclusive, Tau ThT inhib inconclusive, KDM4E inh 3.16µM, ALDH1A1 inh 2.24µM (no result: HPGD block)
COc1ccc(C(C)=O)cc1CSc1nnc(C)s1	HPGD block 18µM, ALDH1A1 inh inconclusive
CCOC(=O)c1cc(-c2ccc(C)cc2)n(CCCC(=O)Nc2cc(C)ccc2C)c1	none (no result: HPGD block, KDM4E inh, ALDH1A1 inh)
O=C1CC(NC23CC4CC(CC(C4)C2)C3)C(=O)N1c1ccc2c(c1)OCO2 (stereo unspecified)	ALDH1A1 inh 11µM
CS(=O)(=O)Nc1ccc(C2=NN(S(C)(=O)=O)C(c3ccc4c(c3)OCO4)C2)cc1 (stereo unspecified)	HPGD block inconclusive, KDM4E inh inconclusive, ALDH1A1 inh inconclusive
Nc1nc(-c2ccc3c(c2)CCCC3)cs1	HPGD block inconclusive, Tau ThT inhib inconclusive, ALDH1A1 inh inconclusive
CC(=O)c1c(C)c(C)c2n1CCn1c(C)ccc1-2	Tau fluor cs inconclusive, Tau ThT inhib 16µM, KDM4E inh 22µM (no result: HPGD block, ALDH1A1 inh)
Cc1oc2ncnc(N3CCOCC3)c2c1C(=O)NCc1ccccc1	none (no result: HPGD block, KDM4E inh, ALDH1A1 inh)
O=C(OCc1nc2ccccc2s1)[C@@H]1CCCN1S(=O)(=O)c1ccccc1F	ALDH1A1 inh 7.9µM
COc1ccc(N2C(=O)CC(C3CCCO3)C2=O)cc1 (stereo unspecified)	none (no result: HPGD block)
C/C(=N\Nc1ccc(S(N)(=O)=O)cc1[N+](=O)[O-])c1ccc2c(c1)OCO2	Tau fluor cs inconclusive, Tau ThT inhib 3.5µM (no result: HPGD block)
O=C(N/N=C/c1ccc2c(c1)OCO2)c1cc(-c2ccncc2)nc2ccccc12	HPGD block 28µM, Tau FP inhib inconclusive, Tau fluor cs inconclusive
c1cc2c(cc1C(N1CCNCC1)N1CCNCC1)OCO2	none (no result: Tau FP inhib, Tau fluor cs, Tau ThT inhib, KDM4E inh)
Cc1c(C(=O)OCCOc2ccccc2)[nH]c2c1C(=O)CCC2	none
Cc1noc(C)c1-c1nccc(-n2ccnc2)n1	none
Oc1ccc(C=Nc2ccc(N3CCOCC3)cc2)c(O)c1	Tau FP inhib inconclusive, Tau fluor cs inconclusive, Tau ThT inhib 16µM, KDM4E inh inconclusive
Clc1ccc(OCc2nn3c(C4CCCCC4)nnc3s2)cc1	HPGD block 20µM, ALDH1A1 inh 17.8µM
Cc1ccc(C)c(NC(=O)CN2C(=O)COc3ccc(Cl)cc32)c1	none (no result: HPGD block, KDM4E inh, ALDH1A1 inh)
O=C(CC1C(=O)NCCN1CC1CCCCC1)NCc1ccc(Cl)cc1 (stereo unspecified)	ALDH1A1 inh 20µM (no result: HPGD block)
CC(C(=O)Nc1cccnc1)N1C(=O)C2C3C=CC(C3)C2C1=O (stereo unspecified)	ALDH1A1 inh 20µM
CCOc1ccc(NC(=O)c2oc3ccccc3c2NC(=O)COc2cccc(OC)c2)cc1	none (no result: HPGD block, KDM4E inh, ALDH1A1 inh)
CCNc1nc(SC(C)C(=O)OC)nc(N(C)C)n1 (stereo unspecified)	none (no result: HPGD block)
CCN(c1ccccc1)S(=O)(=O)c1c(C)nc2scc(C)n2c1=O	none (no result: HPGD block, KDM4E inh, ALDH1A1 inh)
CCN(C(=O)COC(=O)/C=C/c1cnc2ccccc2n1)c1ccccc1	Tau ThT inhib inconclusive, ALDH1A1 inh inconclusive (no result: HPGD block)
O=C(NC1CCCCC1)c1cc2nc3c(c(C(F)(F)F)n2n1)CCCC3	HPGD block 28µM, ALDH1A1 inh inconclusive
O=C(N=Nc1c(O)[nH]c2ccccc12)c1cc(-c2ccc(F)cc2)n[nH]1	Tau ThT inhib 2.2µM (no result: HPGD block)
C/C(N)=C(/C#N)C(=O)COC(=O)CNS(=O)(=O)c1c(F)cccc1F	KDM4E inh inconclusive (no result: HPGD block)
NS(=O)(=O)c1ccc(N/N=C/c2cn(-c3ccccc3)nc2-c2cccs2)cc1	Tau fluor cs 13µM[quencher], Tau ThT inhib 16µM, KDM4E inh inconclusive, ALDH1A1 inh inconclusive (no result: HPGD block)
COCc1cc(=O)[nH]c(Nc2nc3ccccc3o2)n1	KDM4E inh inconclusive
CCc1ccccc1NC(=O)CC(C)n1nc(C)cc1C (stereo unspecified)	none (no result: HPGD block, KDM4E inh, ALDH1A1 inh)
O=C(O)CCSCc1ccccc1	none (no result: Tau FP inhib, Tau fluor cs, Tau ThT inhib, KDM4E inh)
CCOC(=O)/C(=C/C=C1\Sc2ccccc2N1CC)C(C)=O	HPGD block 28µM, Tau FP inhib inconclusive, Tau ThT inhib inconclusive, ALDH1A1 inh 13µM
Cc1cc(O)ccc1N/C=C1\CCCC1=O	HPGD block inconclusive, Tau FP inhib inconclusive, Tau ThT inhib 28µM, KDM4E inh inconclusive, ALDH1A1 inh 13µM
COc1c(C)cc(C(=O)C2CCCN(C(=O)CCCn3cncn3)C2)cc1C (stereo unspecified)	none (no result: HPGD block, ALDH1A1 inh)
O=C1NC(=S)/C(=C\c2ccc(-c3ccccc3Cl)o2)S1	HPGD block 16µM, Tau FP inhib inconclusive, Tau fluor cs inconclusive, Tau ThT inhib 7.9µM, ALDH1A1 inh inconclusive
Cc1cccc(OCC(=O)Nc2ccc(N3CCCC3)cc2)c1C	Tau fluor cs inconclusive, Tau ThT inhib 14µM, ALDH1A1 inh 13µM
CCc1nnc(NS(=O)(=O)c2ccc(NC(=S)NC(=O)/C=C/c3ccc(OC)cc3)cc2)s1	HPGD block inconclusive, ALDH1A1 inh 2.5µM
O=C(c1ccc(Cl)c([N+](=O)[O-])c1)N(c1ccccn1)c1ccccn1	none
O=C(Oc1c(Br)cc(C(=S)N2CCOCC2)cc1Br)c1ccc(Cl)cc1	HPGD block 16µM, Tau ThT inhib inconclusive, ALDH1A1 inh 6.3µM
Cc1ccc(N2C(=O)NC(NC(=O)C3CC3)(C(F)(F)F)C2=O)cc1 (stereo unspecified)	none
O=C1/C(=C/c2ccncc2)SC(=S)N1Cc1ccccc1	Tau ThT inhib inconclusive (no result: HPGD block, ALDH1A1 inh)
COc1ccc(C2=CSC3=NNC4(CCCCC4)NN23)cc1	Tau ThT inhib 22µM, KDM4E inh inconclusive, ALDH1A1 inh inconclusive (no result: HPGD block)
CC1CCN(C2CC(=O)N(c3ccccc3)C2=O)CC1 (stereo unspecified)	ALDH1A1 inh 28µM (no result: HPGD block)
Cc1ccccc1-c1cncnc1Nc1ccccc1	none (no result: HPGD block, Tau FP inhib, Tau fluor cs, Tau ThT inhib, KDM4E inh)
CN(Cc1ccc(Cl)cc1)C(=O)CCl	ALDH1A1 inh 0.5µM (no result: HPGD block)
Cn1ccc(=S)c2ccccc21	Tau ThT inhib inconclusive, KDM4E inh inconclusive, ALDH1A1 inh 7.1µM (no result: HPGD block)
O=C1OC2(CCCCC2)OC(=O)C1=CNc1nc2ccccc2s1	ALDH1A1 inh 11.2µM
Cc1cccc(Cn2nnc3c(=O)[nH]c(C4CCCN(C(=O)c5ccc(C(C)(C)C)cc5)C4)nc32)c1 (stereo unspecified)	none (no result: HPGD block, KDM4E inh, ALDH1A1 inh)
COc1ccc(C(=O)O/N=C(\N)c2ccccc2)c(OC)c1	HPGD block 14.1µM, Tau ThT inhib inconclusive, ALDH1A1 inh inconclusive
COC(=O)[C@@]1(Cc2ccc(F)cc2)[C@H]2c3cc(C(=O)N(C)C)n(Cc4ccc(C)c(F)c4F)c3C[C@H]2CN1C(=O)c1ccccc1	Tau ThT inhib inconclusive
